According to PubChem BioAssay (EPA / NIEHS):
The source made the active and inactive calls. The calls were made as follows: active = hit-call score of the fitted dose curve at least 0.9, where 1 is the maximum; inactive = score below 0.9.

target: Transcriptional activator Myb (Homo sapiens) (UniProt P10242); assay: ATG_Myb_CIS: Attagene CIS-FACTORIAL HepG2 Assay for human Myeloblastosis (Myb) Proto-Oncogene Transcription Factor (AID 2282986); conditions: HepG2 Attagene CIS-FACTORIAL Myb reporter transcription; actives raise or lower the signal
Sequence (P10242 whole entry, looked up): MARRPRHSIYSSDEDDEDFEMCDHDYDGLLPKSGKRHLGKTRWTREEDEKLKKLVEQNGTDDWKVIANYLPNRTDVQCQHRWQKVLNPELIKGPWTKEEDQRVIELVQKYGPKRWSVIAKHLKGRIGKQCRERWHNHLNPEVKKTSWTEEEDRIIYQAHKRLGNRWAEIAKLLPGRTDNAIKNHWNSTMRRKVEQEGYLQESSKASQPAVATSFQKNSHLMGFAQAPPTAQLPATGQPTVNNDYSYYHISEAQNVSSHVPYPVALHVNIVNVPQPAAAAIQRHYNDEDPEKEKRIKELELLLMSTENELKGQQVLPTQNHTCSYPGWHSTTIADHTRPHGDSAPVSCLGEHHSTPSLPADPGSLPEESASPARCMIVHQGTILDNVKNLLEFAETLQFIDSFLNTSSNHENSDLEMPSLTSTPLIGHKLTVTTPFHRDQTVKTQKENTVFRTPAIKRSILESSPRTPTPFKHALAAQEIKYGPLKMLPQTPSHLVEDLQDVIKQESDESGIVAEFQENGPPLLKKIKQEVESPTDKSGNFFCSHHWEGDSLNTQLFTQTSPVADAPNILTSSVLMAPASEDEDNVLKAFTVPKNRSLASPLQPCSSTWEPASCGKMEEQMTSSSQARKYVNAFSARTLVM
Protocol: ATG_CIS is a cell-based, multiplexed-readout assay that uses HepG2, a human liver cell line, with measurements taken at 24 hours after chemical dosing in a 24-well plate.ATG_Myb_CIS is one of 52 assay component(s) measured or calculated from the ATG_CIS assay. It is designed to make measurements of mRNA induction, a form of inducible reporter, as detected with fluorescence intensity signals by Reverse transcription polymerase chain reaction (RT-PCR) and Capillary electrophoresis technology.Data from the assay component ATG_Myb_CIS was analyzed into 1 assay endpoint. This assay endpoint, ATG_Myb_CIS, was analyzed with bidirectional fitting relative to DMSO as the negative control and baseline of activity. Using a type of inducible reporter, measures of mRNA for gain or loss-of-signal activity can be used to understand the reporter gene at the transcription factor-level as they relate to the gene MYB. Furthermore, this assay endpoint can be referred to as a primary readout, because this assay has produced multiple assay endpoints where this one serves a reporter gene function. To generalize the intended target to other relatable targets, this assay endpoint is annotated to the dna binding intended target family, where the subfamily is MYB proteins.
Human liver HepG2 cells are transiently transfected with multiple reporter transcription units (MRTUs) in 6-well plates using FuGene 6 reagent (Roche; 3 ml FuGene/1 mg DNA). The MRTU constructs are regulated by a cis-regulating element (promoter). […] A major difference between the CIS and TRANS system is that in CIS activities of endogenous TFs are measured, whereas the TRANS assay evaluates changes in activities of exogenous, chimeric NR-Gal4 proteins. […] At the end of 24 hour incubation, total RNA was isolated using TriZol reagent (Invitrogen). The isolated RNA is then reverse-transcribed using oligo(dT) primer and Mo-MLV reverse transcriptase (Invitrogen) with DNAse I (Ambion) treatment for 30 min. The one-tenth of the produced cDNA was amplified by PCR using Taq DNA polymerase (Invitrogen) and two reporter sequence-specific primers. The PCR products were fluorescently labeled by primer extension with 6-arboxyfluorescein (6-FAM) 5'-labeled reporter sequence-specific primer (2 min at 95 C, 20 s at 68 C and 10 min at 72 C) and these products were digested with 5U of HpaI (New England Biolabs) for 2h at 37 C. The fragments were purified using Qiaquick PCR columns (Qiagen), analyzed on an ABI 3130xL genetic analyzer (Applied Biosystems) with peak positions identified by using a set of X-rhodamine (ROX)-labeled MapMarker1000 molecular weight standards (BioVentures). The raw capillary electrophoresis data was processed using Attagraph software (Attagene).

Row | SMILES | outcome | AC50
1 | CNC(=C[N+](=O)[O-])NCCSCc1csc(CN(C)C)n1 | inactive | 
2 | CC1=NN(c2cc(Cl)c(S(=O)(=O)O)cc2Cl)C(=O)C1N=Nc1ccc(S(=O)(=O)O)cc1 (stereo not given) | inactive | 
3 | C=CN1CCCCCC1=O | inactive | 
4 | CC(O)(P(=O)(O)O)P(=O)(O)O | inactive | 
5 | CC(=O)c1nccs1 | inactive | 
6 | C1=CCC=C1 | inactive | 
7 | COC(OC)C(C)c1ccccc1 (stereo not given) | inactive | 
8 | O=C(O)/C=C/C(=O)O | inactive | 
9 | Cc1ccnc(N)c1 | inactive | 
10 | CO[Si](CCCNCCN)(OC)OC | inactive | 
11 | CC/C=C\CCO | inactive | 
12 | c1ccc(CNc2ncnc3nc[nH]c23)cc1 | inactive | 
13 | Cc1cccnc1 |  | 164 µM (active)
14 | c1ccc2c(c1)Oc1ccccc1S2 | inactive | 
15 | C=CCOC(=O)C(=C)C | inactive | 
16 | CC(=O)Nc1c(I)c(NC(C)=O)c(I)c(C(=O)O)c1I | inactive | 
17 | c1cc(N(CC2CO2)CC2CO2)ccc1Cc1ccc(N(CC2CO2)CC2CO2)cc1 (stereo not given) | inactive | 
18 | CC(C)(Oc1ccc(Cl)cc1)C(=O)O | inactive | 
19 | CCC(C)(CCC(C)C)C(=O)O (stereo not given) | inactive | 
20 | O=C(O)Cc1c[nH]c2ccccc12 | inactive | 

Row | SMILES | outcome | AC50
21 | Clc1ccc(Sc2cc(Cl)c(Cl)cc2Cl)cc1 | inactive | 
22 | COc1cccc(OC)c1C(=O)O | inactive | 
23 | CN(C)Cc1cc(C(C)(C)C)c(O)c(C(C)(C)C)c1 | inactive | 
24 | CCCCCC[C@@H](O)C/C=C\CCCCCCCC(=O)O |  | 123 µM (active)
25 | COC(=O)CCSCCC(=O)OC | inactive | 
26 | C=C(C)C(=O)OCCCCCC | inactive | 
27 | CCCCCCC1CCC(=O)O1 (stereo not given) | inactive | 
28 | CC(=O)OC(C)(C)Cc1ccccc1 | inactive | 
29 | O=C(Oc1ccccc1)c1ccccc1 | inactive | 
30 | CC[N+](CC)(CC(=O)Nc1c(C)cccc1C)Cc1ccccc1 (tested in a mixture with another compound) | inactive | 
31 | CC/C=C\CC/C=C/C(OCC)OCC | inactive | 
32 | CCCC(=O)OC/C=C(\C)CCC=C(C)C | inactive | 
33 | CCCCC(CC)COC(=O)CS (stereo not given) | inactive | 
34 | CC(C)CC(=O)CC(C)C | inactive | 
35 | CN(C)N=Nc1ccccc1 | inactive | 
36 | c1cc[c]([Bi]([c]2ccccc2)[c]2ccccc2)cc1 | inactive | 
37 | F[B-](F)(F)F | inactive | 
38 | NC(=O)c1ccc(N)cc1 | inactive | 
39 | CNC[C@H](O)[C@@H](O)[C@H](O)[C@H](O)CO | inactive | 
40 | CC(=O)CCc1ccccc1 | inactive | 
